# Among all 48,000 compounds or so, about 13,000 (27%) showed an effect of 50% or more. This is one part of the list.
# Tested on: Wolbachia pipientis
# Assay: Anti-Wolbachia Cell-Based Screen
# Format: functional
# Parameters: scale not given: in the data most compounds retested in dose-response had high values
# Conditions: 5 µM
row,Structure (SMILES),Percent Effect
1,COc1c(CNCCc2c[nH]c3ccccc23)c(C)nn1C,86.16%
2,Cc1ccc(CN2CCO[C@H]3[C@@H](OCc4cccnc4)CC[C@@H]32)o1.O=C(O)C(F)(F)F.O=C(O)C(F)(F)F,111.1%
3,O=C(N1CCCC1)N1C[C@@H]2CCNC[C@@H]21,-24.15%
4,CC(C)C(NC(=O)c1ccco1)C(=O)N1CCC2(CC1)OCCO2 (centres undefined),-15.39%
5,CC(C)N1CCC2(CC1)C(=O)N(c1cccnc1)c1ccc(F)cc12.Cl,-1.595%
6,CCN1CCC2(COCc3c(C)nc(N4CCOCC4)nc32)C1 (centres undefined),5.011%
7,CCN1CCC2(CC1)CN(CCO)c1ccccc12,-10.11%
8,Cc1nc(C2(NCC(=O)NC(=O)Nc3ccccc3)CCCCC2)no1,112.9%
9,CC(C)C(=O)N1C[C@H]2CCCN[C@H]2C1.Cl,-7.068%
10,Cc1cccc(CN2CC[C@H]3[C@H]2CCN3C(=O)c2cnn(C)c2)n1.O=C(O)C(F)(F)F.O=C(O)C(F)(F)F,-8.772%
11,Cc1cccc(CN2CCO[C@H]3[C@H](Oc4ccccn4)CC[C@@H]32)n1.O=C(O)C(F)(F)F.O=C(O)C(F)(F)F.O=C(O)C(F)(F)F,-5.124%
12,COCCN1CCO[C@H]2[C@H](OCc3cccc(C)n3)CC[C@@H]21,8.918%
13,CCS(=O)(=O)N1CCOC2(CCCN(Cc3ccccn3)C2)C1.O=C(O)C(F)(F)F (centres undefined),109.8%
14,Cc1ccc(C(=O)N2C[C@H]3CN(Cc4csc(C)n4)C[C@H]3C2)cn1,93.97%
15,O=C1[C@H]2CN(Cc3ccoc3)C[C@@H]2CCN1Cc1cccnc1,-2.353%
16,Cc1noc([C@]23COC[C@H]2CN(Cc2cc(C)on2)C3)n1.O=C(O)C(F)(F)F,2.509%
17,CN(C)C(=O)[C@H]1CC[C@@H]2[C@@H](CCN2Cc2ccccn2)O1.O=C(O)C(F)(F)F.O=C(O)C(F)(F)F,1.437%
18,CCCN1CCN(C(=O)c2cccc(C)n2)[C@H]2CS(=O)(=O)C[C@H]21,-6.939%
19,O=C(O)C(F)(F)F.O=C(O)C(F)(F)F.c1cncc(COC[C@H]2CC[C@H]3[C@H](CCN3Cc3nccs3)O2)c1,8.415%
20,Cn1ccnc1CN1C[C@@H]2OCCN(c3ncccn3)[C@@H]2C1,7.273%
21,O=C1NC[C@H]2CN(Cc3ccnc4ccccc34)CCN12,12.9%
22,Cc1c(C2N3C[C@]4(C)CN2C[C@](C)(C3)C4=O)[nH]c(=O)[nH]c1=O (some centres undefined),140.1%
23,CCCn1cc(C(=O)NCCCC(N)=O)c2ccccc21,15.02%
24,Clc1cncc(N2CCN(Cc3ccon3)CC2)n1,98.12%
25,Cc1cc(CN2C[C@@H]3COC[C@]3(COCc3csc(C)n3)C2)no1.O=C(O)C(F)(F)F,-7.222%
26,CO[C@H]1CCN(C2CCC2)[C@@H]2CN(Cc3ccncc3)C[C@H]12.O=C(O)C(F)(F)F.O=C(O)C(F)(F)F.O=C(O)C(F)(F)F,1.676%
27,CCCN1CC[C@@H]2OC[C@H](C(=O)Nc3cccnc3)C[C@@H]2C1.O=C(O)C(F)(F)F.O=C(O)C(F)(F)F,103.7%

row,Structure (SMILES),Percent Effect
1,Cc1ncc2c(c1CNC(=O)C1(C)CCCCO1)CCNC2 (centres undefined),13.24%
2,Cn1cc(C2=CCN(CCCOc3ccc(C(N)=O)cc3)CC2)cn1,-2.558%
3,c1ccc(COC[C@@]23CCC[C@@H]2CN(Cc2ccccn2)C3)nc1,-0.5697%
4,Cc1nn(C)c2ncc(S(=O)(=O)N3CCCN4CCCC4C3)cc12 (centres undefined),-8.04%
5,CC(C)CNC(=O)[C@H]1C[C@@H]2CN(Cc3cccnc3)C[C@H]1O2.O=C(O)C(F)(F)F.O=C(O)C(F)(F)F,1.995%
6,CCN1CCNC(=O)C12CCN(C(=O)c1ccccn1)CC2,120%
7,CC(C)(C)c1n[nH]c(C2CN(CC3CCC3)CCO2)n1 (centres undefined),7.516%
8,Cc1noc(C)c1CN1C[C@H]2CNC[C@H]2C1,94.55%
9,CCOCc1nc2c(c(N3CCN4CCCC4C3)n1)CCNCC2 (centres undefined),3.786%
10,CC(C)CN1CCNC(=O)C12CCN(C(=O)c1ccccn1)CC2,-2.981%
11,N#Cc1ccc(NC2CCN(c3ncccn3)CC2)cc1C(F)(F)F,-29.96%
12,O=C1N(Cc2ccccn2)C[C@H]2CN(C3CCC3)CCN12,-6.605%
13,CN(Cc1nc2ccsc2c(=O)[nH]1)C[C@@H]1CCCN2CCCC[C@H]12,9.481%
14,Cc1cccc(CO[C@@H]2CC[C@H]3[C@H]2OCCN3Cc2ccoc2)n1,89.7%
15,CN(C)CCN1C(=O)C2(CCN(CC3CC3)CC2)c2ccccc21.O=C(O)C(F)(F)F.O=C(O)C(F)(F)F,113.1%
16,Cc1cc(C)c(CNc2cnc3ccccc3n2)c(=O)[nH]1,10.07%
17,CC(C)NC(=O)C1CCC2(CCNCC2)C1 (centres undefined),-35.43%
18,CCS(=O)(=O)c1nnc([C@@H](N)Cc2ccccc2)o1,144%
19,CC(C(=O)N1CCCC1)N1CCCN(C(=O)Oc2ccccc2)CC1 (centres undefined),21.65%
20,Fc1ccccc1CN1CCCC2(CCN(c3ncccn3)C2)C1 (centres undefined),-4.552%
21,COc1ncccc1CN1C[C@@H]2OCCN(CCN(C)C)[C@@H]2C1.O=C(O)C(F)(F)F.O=C(O)C(F)(F)F.O=C(O)C(F)(F)F,17.28%
22,CN(c1ncccc1C#N)C1CCN(Cc2ccncc2)CC1,-9.884%
23,Nc1ncccc1CN1C[C@H]2OC(=O)N(Cc3ccccn3)[C@H]2C1,0.5145%
24,Cc1ccc(S(=O)(=O)N2C[C@@H]3CCN[C@@H]3C2)cc1,-12.06%
25,O=C(C1CC=CC1)N1CCC2(CC1)OCCO2,105.5%
26,Cc1ncc2c(c1C(=O)O)CCN(c1ncc(F)cn1)C2.O=C(O)C(F)(F)F,-15.02%
27,Fc1cnccc1CN1CCC2(CCNCC2)C1,-4.399%
